Our source for the Percent Effect values is ChEMBL document CHEMBL3988442, “University of Dundee, Small-Polar-MMV Screening Library” (2021).

For some assays here: Results with a measured potency or affinity are listed apart.

Common to all, as to parameters: scale not given: direction of the effect not stated beside the values
Assay [1] has as its target Protein translocase subunit SecA (Escherichia coli (strain K12)) (UniProt P10408). The assay is described as follows: Assay to Identify E. coli SecA ATPase Inhibitors. Type of assay: functional. Conditions: 30 µM.
Assay [2] deals with T1, Ubiquitin-activating enzyme e1, putative (Leishmania donovani (strain BPK282A1)) (UniProt E9BSI1).
T1 sequence (whole entry): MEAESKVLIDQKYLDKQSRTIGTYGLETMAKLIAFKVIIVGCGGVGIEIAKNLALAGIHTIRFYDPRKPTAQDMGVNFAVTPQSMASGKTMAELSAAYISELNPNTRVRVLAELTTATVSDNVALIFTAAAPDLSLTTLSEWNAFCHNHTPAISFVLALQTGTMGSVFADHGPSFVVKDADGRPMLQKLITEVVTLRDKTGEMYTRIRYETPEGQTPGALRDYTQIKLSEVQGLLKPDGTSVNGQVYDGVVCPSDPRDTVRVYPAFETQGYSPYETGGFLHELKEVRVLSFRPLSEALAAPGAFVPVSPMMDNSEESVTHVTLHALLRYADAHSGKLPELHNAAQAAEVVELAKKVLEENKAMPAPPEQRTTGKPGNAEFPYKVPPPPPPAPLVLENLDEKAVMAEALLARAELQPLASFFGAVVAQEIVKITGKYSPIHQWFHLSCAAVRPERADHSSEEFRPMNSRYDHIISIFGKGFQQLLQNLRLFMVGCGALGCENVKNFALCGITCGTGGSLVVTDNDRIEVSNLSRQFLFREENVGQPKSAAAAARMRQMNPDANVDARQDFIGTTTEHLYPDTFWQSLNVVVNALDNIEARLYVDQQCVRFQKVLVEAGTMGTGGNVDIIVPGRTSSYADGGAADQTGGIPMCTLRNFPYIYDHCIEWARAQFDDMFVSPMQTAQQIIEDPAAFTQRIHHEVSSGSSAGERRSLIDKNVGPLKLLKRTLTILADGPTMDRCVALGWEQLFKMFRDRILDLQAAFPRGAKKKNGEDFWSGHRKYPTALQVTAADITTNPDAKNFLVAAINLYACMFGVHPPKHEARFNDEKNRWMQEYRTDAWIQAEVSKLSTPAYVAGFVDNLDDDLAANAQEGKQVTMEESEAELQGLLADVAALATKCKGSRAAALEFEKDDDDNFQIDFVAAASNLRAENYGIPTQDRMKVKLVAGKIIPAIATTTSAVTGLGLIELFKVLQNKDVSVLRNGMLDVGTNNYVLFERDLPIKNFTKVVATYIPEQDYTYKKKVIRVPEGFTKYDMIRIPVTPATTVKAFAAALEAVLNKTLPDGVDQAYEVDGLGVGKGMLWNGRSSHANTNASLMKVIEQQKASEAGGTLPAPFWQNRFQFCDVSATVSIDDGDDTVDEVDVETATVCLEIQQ
The assay is described as follows: Leishmania donovani Ubiquitin Activating Enzyme (LdE1). Conditions: 30 µM. The assay is classed as functional.

For assay [3], the target named is AMP-activated protein kinase, AMPK (Homo sapiens) (UniProt P54646+O43741+P54619+Q9UGJ0+Q9Y478+Q13131+Q9UGI9). The assay is described as follows: AMP-dependent Kinase enzyme assay. An in vitro enzyme assay that detects ADP turnover that is directly proportional to AMPK activity. This uses naive AMPK that is activated during the assay with MK-8722. Type of assay: functional. The note with it: 30 µM.

In assay [4] the target is Sialic acid-binding Ig-like lectin 9 (Homo sapiens) (UniProt Q9Y336). The assay is described as follows: Hs-Siglec9 ALPHAscreen SOP 20170721. The note with it: 10 µM. In general terms: Bead proximity is the source of the signal in Alpha formats.
Sequence of Sialic acid-binding Ig-like lectin 9 (Homo sapiens) (Q9Y336 whole entry): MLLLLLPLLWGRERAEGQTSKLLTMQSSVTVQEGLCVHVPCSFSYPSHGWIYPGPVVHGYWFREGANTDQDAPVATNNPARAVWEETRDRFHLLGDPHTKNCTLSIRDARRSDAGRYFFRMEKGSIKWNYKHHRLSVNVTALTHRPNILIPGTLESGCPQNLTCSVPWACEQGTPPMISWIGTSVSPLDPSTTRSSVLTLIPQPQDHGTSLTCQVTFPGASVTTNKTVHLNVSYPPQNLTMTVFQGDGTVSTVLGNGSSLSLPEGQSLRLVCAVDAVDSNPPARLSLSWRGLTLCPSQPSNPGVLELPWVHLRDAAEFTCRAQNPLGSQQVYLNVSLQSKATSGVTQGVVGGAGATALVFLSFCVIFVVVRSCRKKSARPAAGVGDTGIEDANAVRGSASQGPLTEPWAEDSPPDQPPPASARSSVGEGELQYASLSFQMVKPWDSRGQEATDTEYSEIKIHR
For a further assay, the system named is Trypanosoma cruzi. The assay can be described thus: Trypanosoma cruzi phosphomannomutase and mannose-1-phosphate guanylyltransferase assay. Type of assay: functional. The note with it: 10 µM.
Assay [5] deals with T2, Arginase-2, mitochondrial (Homo sapiens) (UniProt P78540).
T2 sequence (whole entry): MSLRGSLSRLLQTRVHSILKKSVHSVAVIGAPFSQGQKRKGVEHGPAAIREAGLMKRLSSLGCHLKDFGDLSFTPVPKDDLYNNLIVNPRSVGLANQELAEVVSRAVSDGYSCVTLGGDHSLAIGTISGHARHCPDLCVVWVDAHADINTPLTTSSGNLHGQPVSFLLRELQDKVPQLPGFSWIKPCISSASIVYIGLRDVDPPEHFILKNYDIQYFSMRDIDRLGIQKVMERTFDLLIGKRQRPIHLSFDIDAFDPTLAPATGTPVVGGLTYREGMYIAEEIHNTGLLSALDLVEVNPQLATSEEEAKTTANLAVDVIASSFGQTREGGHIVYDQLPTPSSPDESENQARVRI
The assay is described as follows: in vitro enzyme assay to detect the production of urea directly proportional to the activity of Arginase II. Also: in the data most compounds retested in dose-response had high values. The assay is classed as functional. The note with it: 33.3 µM.

Assay [6] concerns the target T3, Proteasome subunit beta (Trypanosoma cruzi) (UniProt O96673).
T3 sequence (whole entry): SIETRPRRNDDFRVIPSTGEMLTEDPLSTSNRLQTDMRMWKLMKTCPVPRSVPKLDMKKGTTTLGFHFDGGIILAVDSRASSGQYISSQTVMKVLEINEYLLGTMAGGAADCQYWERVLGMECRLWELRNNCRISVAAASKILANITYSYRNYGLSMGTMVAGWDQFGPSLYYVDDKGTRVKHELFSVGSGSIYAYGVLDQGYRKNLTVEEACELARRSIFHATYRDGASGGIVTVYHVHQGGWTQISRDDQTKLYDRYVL
The assay can be described thus: Trypanosoma cruzi proteasome chymotrypsin-like activity (TcProtChymo) assay. Also: in the data most compounds retested in dose-response had high values. Type of assay: functional. The note with it: 9.37 µM.

The species named for another assay is Homo sapiens. The assay can be described thus: To identify inhibition of the IFN signalling (Jak-Stat) pathway via expression of an eGFP reporter gene under the control of an IFN-stimulated response element (ISRE) containing MxA promoter. Type of assay: functional. Conditions: 30 µM. In general terms: Reporter assays use an easily measured gene product as a stand-in for the process of interest.

For assay [7], the target named is T4, Tyrosyl-tRNA synthetase, putative (Trypanosoma cruzi (strain CL Brener)) (UniProt Q4DSP6).
T4 sequence (whole entry): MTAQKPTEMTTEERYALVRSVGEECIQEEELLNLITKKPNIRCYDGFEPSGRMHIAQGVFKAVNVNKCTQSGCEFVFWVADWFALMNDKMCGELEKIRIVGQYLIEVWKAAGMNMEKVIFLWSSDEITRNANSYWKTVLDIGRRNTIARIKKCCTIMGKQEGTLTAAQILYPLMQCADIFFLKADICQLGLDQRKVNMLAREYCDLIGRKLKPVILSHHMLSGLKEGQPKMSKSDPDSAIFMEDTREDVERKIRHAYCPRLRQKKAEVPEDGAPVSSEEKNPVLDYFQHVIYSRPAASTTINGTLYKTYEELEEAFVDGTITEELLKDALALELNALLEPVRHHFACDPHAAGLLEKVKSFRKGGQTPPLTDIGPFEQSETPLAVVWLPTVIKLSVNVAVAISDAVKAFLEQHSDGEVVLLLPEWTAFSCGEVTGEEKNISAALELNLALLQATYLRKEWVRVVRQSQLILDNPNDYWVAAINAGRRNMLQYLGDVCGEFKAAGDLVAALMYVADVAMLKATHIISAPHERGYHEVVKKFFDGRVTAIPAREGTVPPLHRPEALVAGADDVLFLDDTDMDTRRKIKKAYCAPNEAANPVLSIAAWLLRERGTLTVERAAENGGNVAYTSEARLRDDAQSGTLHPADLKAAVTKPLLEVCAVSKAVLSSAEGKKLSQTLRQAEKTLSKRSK
The assay is described as follows: Trypanosoma cruzi tyrosyl tRNA synthetase (TcYRS) _High Tyrosine SOP. Also: in the data most compounds retested in dose-response had high values. The note with it: 30 µM. Type of assay: functional.

Assay [8] has as its target T4, Tyrosyl-tRNA synthetase, putative (Trypanosoma cruzi (strain CL Brener)). The assay can be described thus: Trypanosoma cruzi tyrosyl tRNA synthetase (TcYRS) SOP. The note with it: 30 µM. Type of assay: functional.
In assay [9] the target is Chromo domain-containing protein 1 (Saccharomyces cerevisiae (strain ATCC 204508 / S288c) (Baker's yeast)) (UniProt P32657). The assay is described as follows: ScCHD-1 Enzyme Inhibition Assay. Also: in the data most compounds retested in dose-response had high values. The assay is classed as functional. The note with it: 30 µM.
Sequence of Chromo domain-containing protein 1 (Saccharomyces cerevisiae (strain ATCC 204508 / S288c) (Baker's yeast)) (P32657 whole entry, the tested form may be a part): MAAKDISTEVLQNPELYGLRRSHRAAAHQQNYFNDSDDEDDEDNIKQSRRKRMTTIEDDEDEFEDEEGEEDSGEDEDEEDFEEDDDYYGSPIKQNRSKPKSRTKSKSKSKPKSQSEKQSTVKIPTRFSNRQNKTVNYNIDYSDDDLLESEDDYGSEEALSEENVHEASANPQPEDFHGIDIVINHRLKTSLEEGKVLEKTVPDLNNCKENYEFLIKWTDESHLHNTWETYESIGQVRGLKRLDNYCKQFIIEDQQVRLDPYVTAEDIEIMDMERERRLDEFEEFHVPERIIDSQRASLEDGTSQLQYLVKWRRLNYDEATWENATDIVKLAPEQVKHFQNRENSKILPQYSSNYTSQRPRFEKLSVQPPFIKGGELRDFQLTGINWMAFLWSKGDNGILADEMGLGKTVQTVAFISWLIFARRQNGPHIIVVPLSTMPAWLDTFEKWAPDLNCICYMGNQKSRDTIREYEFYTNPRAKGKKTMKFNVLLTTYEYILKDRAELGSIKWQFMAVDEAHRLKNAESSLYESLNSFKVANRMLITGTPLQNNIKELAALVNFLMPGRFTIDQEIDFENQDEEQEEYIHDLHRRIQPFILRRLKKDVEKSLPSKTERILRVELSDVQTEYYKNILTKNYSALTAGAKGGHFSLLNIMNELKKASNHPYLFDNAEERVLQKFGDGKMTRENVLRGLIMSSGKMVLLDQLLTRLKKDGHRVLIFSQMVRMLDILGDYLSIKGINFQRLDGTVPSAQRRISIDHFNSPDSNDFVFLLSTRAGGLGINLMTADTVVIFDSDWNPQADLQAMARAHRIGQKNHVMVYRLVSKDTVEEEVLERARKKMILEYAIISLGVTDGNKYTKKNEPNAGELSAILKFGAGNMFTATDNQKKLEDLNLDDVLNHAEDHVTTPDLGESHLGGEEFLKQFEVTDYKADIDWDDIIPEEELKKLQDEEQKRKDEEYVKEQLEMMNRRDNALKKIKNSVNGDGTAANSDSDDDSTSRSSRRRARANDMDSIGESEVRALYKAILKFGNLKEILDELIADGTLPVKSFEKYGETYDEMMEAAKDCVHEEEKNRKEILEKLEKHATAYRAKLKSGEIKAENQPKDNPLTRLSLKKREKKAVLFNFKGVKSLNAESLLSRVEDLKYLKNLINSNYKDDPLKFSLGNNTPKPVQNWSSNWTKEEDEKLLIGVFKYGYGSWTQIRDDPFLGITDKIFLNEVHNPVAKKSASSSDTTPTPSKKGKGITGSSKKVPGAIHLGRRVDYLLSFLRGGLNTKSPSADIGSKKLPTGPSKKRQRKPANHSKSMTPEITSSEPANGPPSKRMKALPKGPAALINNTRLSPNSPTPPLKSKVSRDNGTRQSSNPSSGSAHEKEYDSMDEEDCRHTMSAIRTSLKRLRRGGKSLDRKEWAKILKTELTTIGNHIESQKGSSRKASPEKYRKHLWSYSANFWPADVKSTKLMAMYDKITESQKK

Sequence of Protein translocase subunit SecA (Escherichia coli (strain K12)) (P10408 whole entry): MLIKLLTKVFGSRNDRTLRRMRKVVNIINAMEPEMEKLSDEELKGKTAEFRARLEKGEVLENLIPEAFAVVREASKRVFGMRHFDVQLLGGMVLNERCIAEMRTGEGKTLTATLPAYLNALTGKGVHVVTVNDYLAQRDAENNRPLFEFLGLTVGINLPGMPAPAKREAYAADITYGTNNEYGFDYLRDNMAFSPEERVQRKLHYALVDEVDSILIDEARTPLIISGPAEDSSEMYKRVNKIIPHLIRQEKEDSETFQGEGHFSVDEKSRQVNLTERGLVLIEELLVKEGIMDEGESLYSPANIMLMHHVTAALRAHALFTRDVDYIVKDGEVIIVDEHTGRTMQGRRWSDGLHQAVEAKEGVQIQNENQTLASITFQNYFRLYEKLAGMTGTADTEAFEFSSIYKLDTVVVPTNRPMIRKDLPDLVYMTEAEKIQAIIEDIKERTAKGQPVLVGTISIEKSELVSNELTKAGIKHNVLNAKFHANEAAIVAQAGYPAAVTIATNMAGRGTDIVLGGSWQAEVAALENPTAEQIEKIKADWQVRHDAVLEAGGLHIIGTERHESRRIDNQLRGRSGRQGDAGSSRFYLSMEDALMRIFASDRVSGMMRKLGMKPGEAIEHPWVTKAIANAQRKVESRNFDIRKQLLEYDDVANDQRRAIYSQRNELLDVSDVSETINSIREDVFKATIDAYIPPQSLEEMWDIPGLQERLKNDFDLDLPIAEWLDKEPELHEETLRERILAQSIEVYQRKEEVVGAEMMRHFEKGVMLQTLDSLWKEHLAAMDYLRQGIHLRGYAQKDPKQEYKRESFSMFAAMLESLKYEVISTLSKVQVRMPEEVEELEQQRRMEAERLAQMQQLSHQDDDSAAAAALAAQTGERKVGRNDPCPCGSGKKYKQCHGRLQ

In the case of `CN(CCN1CCCCCC1)C(=O)c1cc(CN2CCC(O)CC2)on1`, the Percent Effect was -4.14% in assay [1]; 2.74% in assay [2]; -1.87% in [3]; -2.01% in assay [4]; 2.74% with Trypanosoma cruzi; 0.909% in [5]. The Percent Effect in assay [6] was 13.3%; in the assay filed under Homo sapiens, -3.45%; in assay [7] it was 8.6%; in [8], 15%; in assay [9] it was -2.4%.
Regarding `Cc1cc(C[C@@H]2CCC[C@H]2NCc2cc(C)c(O)c(C)c2)on1`, the Percent Effect is 0.891% in [1]; 9.46% in [2]; 18.3% in [3]; -0.421% in assay [4]; -9.88% in the assay with Trypanosoma cruzi; -0.232% in [5]. For the same molecule, the Percent Effect is 15.1% in assay [6]; 41.8% in the assay listed under Homo sapiens; 0% in assay [7]; 9.09% in assay [8]; -12.1% in [9].
With `Cc1cc(F)c(S(=O)(=O)NCCCN2CCC(O)CC2)cc1F`, the Percent Effect in assay [1] is 0.398%; in assay [2] it was 5.2%; in assay [3], 5.04%; in assay [4] it was -1.8%; in the assay on Trypanosoma cruzi, -10.9%; in assay [5], -24.8%. The Percent Effect in [6] is 15.8%; in the assay filed under Homo sapiens, 19.9%; in assay [7] it was -1.07%; in [8] it was 1.24%; in assay [9], -1.88%.
For `CCc1nnc2n1CCN(C(=O)c1ccc3[nH]cnc3c1)C2`, the Percent Effect in assay [1] was -7.1%; in assay [2], 12.5%; in [3], -11.5%; in assay [4], 41.5%; in the assay on Trypanosoma cruzi, 6.9%; in [5], 3.97%. The Percent Effect was 10.2% in assay [6]; 0.294% in the assay filed under Homo sapiens; 3.16% in assay [7]; 15.4% in [8]; -13.2% in assay [9].
Consider `Cc1cn2c(n1)CCC(NC(=O)c1cnc(C)nc1C(C)C)C2` (stereo not given), for which the Percent Effect in [1] is -4.68%; in assay [2] it was 10.4%; in [3], -12.2%; in assay [4], 12.9%; in the assay with Trypanosoma cruzi, 3.23%; in assay [5], 1.9%. For the same molecule, the Percent Effect was 3.48% in [6]; 1.24% in the assay filed under Homo sapiens; 10.5% in [7]; 18.8% in assay [8]; -16.9% in assay [9].
In the case of `CNCC(=O)N1CCCC(c2nccnc2Oc2cccc(F)c2)C1` (stereo not given), the Percent Effect in [1] was -7.42%; in assay [2], 10.7%; in assay [3], 10%; in assay [4], -1.6%; in the assay with Trypanosoma cruzi it was -3.74%; in assay [5], -3.03%. The Percent Effect is 9.25% in assay [6]; 11.8% in the assay filed under Homo sapiens; 3.19% in assay [7]; 3.85% in [8]; -4.73% in assay [9].
For the molecule `O=C(N1CCOCC1)N1CCc2ncnc(NC3CC3)c2CC1`, the Percent Effect is -0.799% in assay [1]; 0% in assay [2]; 6.99% in assay [3]; -5.96% in [4]; -7.81% with Trypanosoma cruzi; 6.67% in assay [5]. In addition, the Percent Effect in assay [6] turned out to be 19.2%; in the assay filed under Homo sapiens, 19.9%; in [7], 0.99%; in [8], 6.1%; in assay [9], 0.83%.
Take `CC(C)CC1SCC(=O)Nc2c1cnn2-c1ccc(F)cc1` (stereo not given): the Percent Effect in assay [1] was -4.89%; in [2] it was 6.67%; in assay [3], 1.34%; in [4], 3.64%; in the assay on Trypanosoma cruzi, 4.91%; in [5], -3.35%. For the same molecule, the Percent Effect in assay [6] was 2.03%; in the assay listed under Homo sapiens, 1.9%; in [7] it was 6.35%; in [8], 7.69%; in assay [9], -4.25%.
With `O=C(Cc1ccc2c(c1)OCO2)N1CCN(c2cnccn2)CC1`, the Percent Effect is -1.75% in [1]; 15.8% in [2]; -3.5% in assay [3]; 4.13% in assay [4]; 6.77% in the assay with Trypanosoma cruzi; 4.21% in assay [5]. Besides, the Percent Effect was 8.69% in assay [6]; 2.58% in the assay listed under Homo sapiens; 5.39% in assay [7]; 21.9% in assay [8]; -11.8% in assay [9].
On to `CCn1c(C2CCCN(Cc3nccn3CCOC)C2)nn(C)c1=O` (stereo not given), for which the Percent Effect was -0.824% in assay [1]; 8.11% in [2]; -5.71% in assay [3]; 28.2% in [4]; 3.03% with Trypanosoma cruzi; 32.5% in assay [5]. In addition, the Percent Effect is 3.69% in assay [6]; -44.6% in the assay listed under Homo sapiens; 9.68% in assay [7]; 18.5% in assay [8]; -6.18% in assay [9].
